These results are taken from PubChem BioAssay (EPA / NIEHS).

For assay [1], the target named is Transcription factor E2F1 (Homo sapiens) (UniProt Q01094). Description: ATG_E2F_CIS: Attagene CIS-FACTORIAL HepG2 Assay for human E2F Transcription Factor 1 (AID 2282935). The following applies: HepG2 Attagene cis-reporter, E2F reporter RNA transcripts; actives raise or lower the signal. Put shortly:
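Multiplexed cis-reporter assay: HepG2, transient transfection, 24 h dosing, mRNA quantitation by labeled RT-PCR and CE.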

Assay [2] in a line: ATG_E_Box_CIS: Attagene CIS-FACTORIAL HepG2 Assay for human Enhancer Box (E-box) (AID 2282936). Particulars: HepG2 E-box cis-reporter transcription, actives raise or lower the signal. A digest of the protocol: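 Multiplexed CIS reporter system in transiently transfected HepG2 cells measures native transcription factor activity. Reporter RNA after 24 h exposure is profiled by RT-PCR-capillary electrophoresis.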

Assay [3] in a line: ATG_M_61_CIS: Attagene CIS-FACTORIAL HepG2 Assay for M61 Transcription Factor (Internal Marker) (AID 2282937). Particulars: HepG2 Attagene CIS-FACTORIAL M61 internal marker reporter; actives raise or lower the signal. A digest of the protocol:
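Human liver HepG2, transient MRTU transfection (cis promoter elements), 24 h compound. Total RNA → oligo(dT) RT → PCR → FAM label → HpaI → CE. Internal background marker; bidirectional fitting, DMSO = baseline.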

Assay [4] can be described thus: ATG_EGR_CIS: Attagene CIS-FACTORIAL HepG2 Assay for human Early Growth Response 1 (EGR1) (AID 2282938). Particulars: HepG2 Attagene CIS-FACTORIAL EGR reporter mRNA; actives raise or lower the signal. Put shortly: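 Transient transfection of human HepG2 with multiple cis-regulated reporter units, chemical exposure 24 h, total RNA isolated. Reverse transcription, PCR, fluorescent labelling and capillary electrophoresis quantify reporter transcripts; activity fitted bidirectionally against DMSO.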

Assay [5] can be described thus: ATG_M_19_CIS: Attagene CIS-FACTORIAL HepG2 Assay for M19 Transcription Factor (Internal Marker) (AID 2282939). Particulars: HepG2 Attagene CIS-FACTORIAL M19 internal marker reporter; actives raise or lower the signal. A digest of the protocol:
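Readout: fluorescent reporter-transcript fragments by capillary electrophoresis after RT-PCR. Human HepG2 liver cells carried transfected MRTU constructs reporting endogenous transcription-factor activity; exposure 24 h. Gain or loss of signal fitted relative to DMSO.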

A short description of assay [6]: ATG_ERE_CIS: Attagene CIS-FACTORIAL HepG2 Assay for Estrogen Response Element (ERE) (AID 2282940). The following applies: HepG2 ERE cis-reporter, Attagene RNA transcript; actives raise or lower the signal. A digest of the protocol: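 Readout: reporter mRNA induction by RT-PCR, FAM-labelled primer extension, HpaI digestion and capillary electrophoresis, 24 h after dosing transfected HepG2 cells. Endogenous transcription factors act on cis-element-regulated reporters. Gain or loss fitted against DMSO.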

Assay [7] can be described thus: ATG_Ets_CIS: Attagene CIS-FACTORIAL HepG2 Assay for human Erythroblast Transformation Specific (ETS) (AID 2282941). The following applies: HepG2 ETS cis-reporter transcription, actives raise or lower the signal. A digest of the protocol: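 Human HepG2 hepatoma cells were transiently transfected with promoter-driven reporter constructs and treated for 24 hours. Reporter transcripts were quantified by RT-PCR with fluorescent primer extension; bidirectional curve fitting used DMSO as reference.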

The target of assay [8] is Hepatocyte nuclear factor 3-beta (Homo sapiens) (UniProt Q9Y261). In words: ATG_FoxA2_CIS: Attagene CIS-FACTORIAL HepG2 Assay for human Forkhead box A2 (FOXA2) (AID 2282942). Particulars: HepG2 cis-reporter transcription factor activity, 24 h; actives raise or lower the signal. A digest of the protocol: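 Transient MRTU transfection of HepG2 liver cells; 24 h treatment; total RNA → oligo(dT) RT → PCR → FAM primer extension → HpaI cut → CE. Bidirectional fit vs DMSO.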
Hepatocyte nuclear factor 3-beta (Homo sapiens), sequence (Q9Y261 whole entry, looked up): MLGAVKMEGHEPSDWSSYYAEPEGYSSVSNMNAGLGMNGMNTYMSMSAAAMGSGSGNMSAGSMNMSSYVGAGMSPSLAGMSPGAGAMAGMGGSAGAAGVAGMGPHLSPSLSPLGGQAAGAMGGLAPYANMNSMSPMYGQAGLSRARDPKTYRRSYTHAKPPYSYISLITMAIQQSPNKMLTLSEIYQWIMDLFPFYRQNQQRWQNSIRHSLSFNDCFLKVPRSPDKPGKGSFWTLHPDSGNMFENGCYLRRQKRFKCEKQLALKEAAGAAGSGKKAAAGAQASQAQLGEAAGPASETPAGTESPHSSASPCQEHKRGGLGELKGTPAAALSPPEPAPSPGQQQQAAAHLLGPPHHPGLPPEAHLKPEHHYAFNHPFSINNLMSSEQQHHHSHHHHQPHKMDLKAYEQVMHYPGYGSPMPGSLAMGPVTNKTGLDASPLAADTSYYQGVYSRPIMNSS

A short description of assay [9]: ATG_FoxO_CIS: Attagene CIS-FACTORIAL HepG2 Assay for human Forkhead box O (FoxO) (AID 2282943). Particulars: HepG2 Attagene cis-reporter, FoxO element, mRNA; actives raise or lower the signal. A digest of the protocol:
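Values reflect reporter mRNA induction or loss in HepG2 cells 24 h post-dosing, fitted bidirectionally with DMSO as negative control and baseline. Detection used RT-PCR and fluorescence capillary electrophoresis.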

Assay [10] can be described thus: ATG_GATA_CIS: Attagene CIS-FACTORIAL HepG2 Assay for human GATA Binding Protein (AID 2282944). The following applies: HepG2 GATA cis-element reporter, Attagene multiplex mRNA; actives raise or lower the signal. Put shortly: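 Read-out: fluorescent reporter mRNA fragments resolved by capillary electrophoresis after RT-PCR. Human liver HepG2 cells carried transiently transfected cis-regulated reporter constructs; chemicals incubated 24 h; gain or loss of signal fitted relative to DMSO.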

“And” between values parts separate entries of the source, which are not always exact repeats. Identical values can stand only once. The source made the active and inactive calls. The calls were made as follows: active = hit-call score of the fitted dose curve at least 0.9, where 1 is the maximum; inactive = score below 0.9.

Transcription factor E2F1 (Homo sapiens), sequence (Q01094 whole entry, looked up): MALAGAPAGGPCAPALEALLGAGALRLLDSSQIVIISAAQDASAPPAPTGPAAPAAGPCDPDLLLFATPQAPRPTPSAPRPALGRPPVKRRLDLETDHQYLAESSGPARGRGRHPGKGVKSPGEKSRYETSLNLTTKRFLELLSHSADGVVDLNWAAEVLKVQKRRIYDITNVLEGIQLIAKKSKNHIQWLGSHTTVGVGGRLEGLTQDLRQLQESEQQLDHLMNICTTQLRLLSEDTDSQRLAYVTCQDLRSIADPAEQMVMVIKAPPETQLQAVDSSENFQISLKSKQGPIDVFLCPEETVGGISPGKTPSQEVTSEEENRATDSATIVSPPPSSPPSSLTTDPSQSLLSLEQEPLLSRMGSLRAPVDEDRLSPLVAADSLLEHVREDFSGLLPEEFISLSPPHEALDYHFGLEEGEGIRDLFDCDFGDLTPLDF

In the case of `Cc1ccc(S(=O)(=O)O)c(C)c1`, the call in assay [1], in [2], in assay [3], in assay [4], in assay [5] and in assay [6] was inactive. In addition, the molecule was called inactive in assay [7], in assay [8], in assay [9] and in [10].
Turning to `CCCCC[C@H](O)CC(=O)CCc1ccc(O)c(OC)c1`, the molecule was classed as inactive in [1], in assay [2], in assay [3], in [4], in [5] and in [6]. Also, the outcome in assay [7], in assay [8], in [9] and in assay [10] was inactive.
By AC50 is commonly meant the midpoint of the concentration-response curve, whichever way the signal moves. `CC(C)(C)c1cccc(C(C)(C)C)c1O`: the figures for the AC50 in assay [1] and in [7] were 188 µM (active) and 166 µM (active), respectively. For the same molecule, the outcome in assay [2], in assay [3], in [4], in [5], in assay [6] and in assay [8] was inactive. Besides, the outcome in assay [10] was inactive.
In the case of `COC(=O)CCCCC(=O)OC`, the molecule was called inactive in [1], in [2], in [3], in assay [4], in assay [5] and in [6]. Further, the molecule was classed as inactive in assay [7], in assay [8] and in [10].
With `CCN(CC)CCNc1ccc(CNC=O)c2sc3ccc(OC)cc3c(=O)c12`, the result in assay [1], in [2], in assay [3], in [4], in [5] and in [8] was inactive. Also, the molecule was called inactive in assay [9] and in [10]. The AC50 is 722 nM (active) in assay [6] and 1.42 µM (active) in assay [7].
On to `CCCCC(CC)COC(=O)CCCCC(=O)OCc1ccccc1` (stereo unspecified), for which the outcome in assay [1], in assay [2], in assay [3], in assay [4], in assay [5] and in assay [6] was inactive. Moreover, the result in assay [7], in assay [8] and in [10] was inactive.
For the molecule `COc1cc(CCC(=O)CC(=O)CCc2ccc(O)c(OC)c2)ccc1O`, the outcome in assay [1], in [2], in assay [3], in [4], in assay [5] and in [6] was inactive. In addition, the outcome in assay [7], in assay [8] and in [10] was inactive.
As to `CCOC(=O)CC(O)(CC(=O)OCC)C(=O)OCC`, the molecule was called inactive in assay [1], in [2], in [3], in [4], in [5] and in [6]. The outcome in [7], in [8] and in [10] was inactive.
As to `CC(O)CO` (stereo unspecified), the molecule was called inactive in [1], in assay [2], in [3], in assay [4], in assay [5] and in assay [6]. Further, the outcome in assay [7], in assay [8], in [9] and in assay [10] was inactive.
For `FC(F)(I)C(F)(F)C(F)(F)C(F)(F)C(F)(F)C(F)(F)I`, the molecule was called inactive in assay [1], in assay [2], in assay [3], in [5], in assay [8] and in [10]. Besides, the AC50 in assay [4] was 16.4 µM (active); in assay [6], 19.2 nM (active); in [7], 18.3 µM (active).
For `CCc1ccc(CCOc2ccc(CC3SC(=O)NC3=O)cc2)nc1` (stereo unspecified), the molecule was classed as inactive in [1], in [2], in assay [3], in assay [4], in assay [5] and in assay [7]. The molecule was classed as inactive in assay [8], in assay [9] and in assay [10]. The AC50 in [6] was 19.8 µM (active) and 41.4 µM (active).
Take `C=C(C)C(=O)OCCC(F)(F)C(F)(F)C(F)(F)C(F)(F)C(F)(F)C(F)(F)F`: the molecule was called inactive in assay [1], in assay [2], in assay [3], in assay [4], in assay [5] and in assay [7]. Also, the call in assay [8], in assay [9] and in assay [10] was inactive. Also, the AC50 in [6] is 57.4 µM (active) and 150 µM (active).
In the case of `NC(=O)N1C(=O)C(C(=O)c2cc(Cl)cs2)c2cc(F)c(Cl)cc21` (stereo unspecified), the result in assay [1], in assay [2], in [3], in [4], in [5] and in assay [6] was inactive. Further, the molecule was classed as inactive in assay [7], in [8] and in assay [10].
Regarding `C#C[C@]1(O)CC[C@H]2[C@@H]3CCC4=CC(=O)CC[C@@H]4[C@H]3CC[C@@]21C`, the molecule was classed as inactive in [1], in assay [2], in assay [3], in assay [4], in [5] and in [7]. For the same molecule, in assay [10], the molecule was called inactive.
As to `CCCCCCCC(=O)O`, the call in assay [1], in assay [2], in assay [3], in assay [4], in assay [5] and in [6] was inactive. Besides, the molecule was called inactive in assay [7], in assay [8], in assay [9] and in assay [10].
`CC(C)(C)CC(C)(C)c1ccc(O)c(-n2nc3ccccc3n2)c1`: the molecule was classed as inactive in assay [1], in [2], in assay [3], in assay [4], in assay [5] and in [6]. The call in assay [7], in [8] and in [10] was inactive.
Consider `Cc1cc(CCN2CCN(c3nsc4ccccc34)CC2)cc2c1NC(=O)CC2(C)C`, for which the outcome in assay [1], in assay [2], in assay [3], in [5], in assay [6] and in assay [7] was inactive. Also, the result in assay [8] and in assay [10] was inactive. Besides, the AC50 in assay [4] was 4.06 µM (active).
Regarding `CCCCC(CC)COC(=O)CCCCC(=O)OCC(CC)CCCC` (stereo unspecified), the molecule was called inactive in assay [1], in assay [2], in assay [3], in assay [4], in [5] and in assay [6]. For the same molecule, the molecule was called inactive in assay [7], in [8] and in [10].
With `CC(C)CCCCCCOC(=O)CCCCC(=O)OCCCCCCC(C)C`, the call in [1], in assay [2], in assay [3], in assay [4], in [5] and in assay [6] was inactive. For the same molecule, the call in assay [7], in assay [8] and in assay [10] was inactive.
